Sampled rows, rich in hits. Any-hit rate of the full collection: about 9.9%.
Tau fibril ThT = blocks human tau fibril formation measured by thioflavin T; AID 1460; Potency, µM (top dose mostly 57.4 µM), without a hit: at the top dose activity, negative = inhibition, usual class: inhibitors; P10636; actives 2.1% (n = 270,000); recombinant tau K18 P301L, heparin-induced fibrillization, ThT fluorescence; active = well fitted curve in the direction sought with a large enough effect; inconclusive = small, poorly fitted or top-dose-only effect, or another doubt; inactive = no such curve, though single readings can be large; an effect the other way counts as inactive or inconclusive; note: nearly all actives have a fitted effect of over 55% in size
Target sequence (P10636 561-689 P618L limits assumed): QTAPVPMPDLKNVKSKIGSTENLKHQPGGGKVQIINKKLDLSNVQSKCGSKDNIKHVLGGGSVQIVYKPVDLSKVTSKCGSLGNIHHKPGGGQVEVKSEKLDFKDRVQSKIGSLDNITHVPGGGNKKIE
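Recombinant human tau K18 fragment […] carrying P301L, 15 uM unlabeled plus 0.24 uM Alexa 594-labeled, was fibrillized with 20 uM heparin in 100 mM sodium acetate pH 7 for 6 hr at 37 C; 30 uM ThT fluorescence read after 1 hr.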
ALDH1A1 block = blocks purified human ALDH1A1 activity; actives 7.3% (n = 220,000); AID 1030; Purified ALDH1A1, NADH fluorescence, propionaldehyde substrate; Potency, µM (titrated, usually from 75.3 µM), without a hit: at the top dose activity, negative = inhibition, usual class: inhibitors;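 note: plate controls were no enzyme wells and a reference inhibitor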
Tau fibril FP = tau fibrillization inhibition (FP); AID 1468; K18 P301L tau heparin fibrillization, Alexa594 FP, 6 h; actives 0.39% (n = 280,000); Potency, µM (series often up to 57.7 µM), for the others: at the top dose activity, negative = inhibition, most hits filed as inhibitors; P10636; active = well fitted curve in the direction sought with a large enough effect; inconclusive = small, poorly fitted or top-dose-only effect, or another doubt; inactive = no such curve, though single readings can be large; an effect the other way counts as inactive or inconclusive; note: nearly all actives have a fitted effect of over 55% in size
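Human K18 P301L fragment (15 uM unlabeled plus 0.24 uM Alexa 594-labeled) in 100 mM sodium acetate pH 7 with compound, aggregation induced by 20 uM heparin for 6 hr at 37 C. ThT (30 uM) added for 1 hr, then Alexa 594 FP read.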
HPGD block = inhibitors of human 15-hydroxyprostaglandin dehydrogenase (HPGD) | P15428 | actives 4.3% (n = 150,000) | purified HPGD, NADH fluorescence kinetic, PGE2 substrate | Potency, µM, for the others: top-dose activity change, negative = inhibition, usual class: inhibitors
Target sequence (P15428 whole entry, looked up): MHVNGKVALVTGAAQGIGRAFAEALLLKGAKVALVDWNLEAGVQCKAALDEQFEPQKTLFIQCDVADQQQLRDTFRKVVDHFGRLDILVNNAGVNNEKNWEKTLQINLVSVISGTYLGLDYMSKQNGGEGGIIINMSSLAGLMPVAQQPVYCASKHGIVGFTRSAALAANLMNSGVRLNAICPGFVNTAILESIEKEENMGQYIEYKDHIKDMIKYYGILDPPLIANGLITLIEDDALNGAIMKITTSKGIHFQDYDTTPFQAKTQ
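NADH formation kinetics: reaction with 30 uM PGE2 and 1 mM NAD+ (final), 20 nM enzyme, Tris-HCl pH 8 with Tween 20, after 15 min compound preincubation at room temperature. Fluorescence change, last versus first of five reads.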
Tau fluor cs = counter-screen for tau fibril formation inhibitors; tau K18 P301L (four-repeat tau fragment) Alexa594 fluorescence, heparin fibrillization; Potency, µM (highest dose often 57.7 µM), without a hit: at the highest dose activity change, negative = decrease; actives 0.93% (n = 280,000); active = well fitted curve in the direction sought with a large enough effect; inconclusive = small, poorly fitted or top-dose-only effect, or another doubt; inactive = no such curve, though single readings can be large; an effect the other way counts as inactive or inconclusive; note: nearly all actives have a fitted effect of over 55% in size
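Human K18 P301L tau (15 uM unlabeled plus 0.24 uM Alexa 594-labeled, final) in 100 mM sodium acetate pH 7 was mixed with compound and 20 uM heparin and incubated 6 hr at 37 C.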
KDM4E inh = inhibitors of human JMJD2E histone demethylase | B2RXH2 | JMJD2E catalytic domain, FDH-coupled NADH fluorescence (FDH is formaldehyde dehydrogenase) | Potency, µM (highest dose often 57.1 µM), for inactives: at the top dose activity change, negative = inhibition, most hits filed as inhibitors | actives 1.6% (n = 230,000) | AID 2147;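 note: 0% = wells with enzyme and -100% = buffer wells without enzyme; nearly all actives have a fitted effect of over 50% in size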
Target sequence (B2RXH2 1-337 limits assumed): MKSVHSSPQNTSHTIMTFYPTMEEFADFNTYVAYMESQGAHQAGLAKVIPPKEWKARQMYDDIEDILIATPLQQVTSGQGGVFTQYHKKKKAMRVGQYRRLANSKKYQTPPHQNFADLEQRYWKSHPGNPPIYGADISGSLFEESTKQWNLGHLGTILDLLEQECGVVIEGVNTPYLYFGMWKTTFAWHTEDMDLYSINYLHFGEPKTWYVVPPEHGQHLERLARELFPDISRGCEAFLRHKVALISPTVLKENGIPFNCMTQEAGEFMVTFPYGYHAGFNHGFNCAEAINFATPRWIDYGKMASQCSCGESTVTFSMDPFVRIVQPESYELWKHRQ
* marks the source's active call; other numbers are inactive results; u = inconclusive; x = no result given; [ ] = another dose, or the depositor's remark. Unless noted, calls come from the whole dose curve; as a rule, active = well fitted inhibition curve with a large enough effect (not every such curve was filed as active); inconclusive = small, poorly fitted or top-dose-only effect, or another doubt; inactive = no such curve, though single readings can be large or run the other way. Unless noted, % is set by controls: 0 for no effect and ±100 for the full control effect; potency is the fitted concentration of half-maximal effect.

SMILES | Tau fibril ThT | ALDH1A1 block | Tau fibril FP | HPGD block | Tau fluor cs | KDM4E inh
NS(=O)(=O)c1ccc(NC(CNS(=O)(=O)c2ccccc2)c2ccccc2)cc1 (stereo unspecified) | 2.9% | 9.3% | -3.3% | x | -17.6% | -1.3%
Cc1cc(C)c2cc(CN(CCO)Cc3nnnn3Cc3ccccc3)c(=O)[nH]c2c1 | -5.0% | 5.01µM* | -9.5% | -3.3% | -6.4% | -7.6%
O=C(CSc1nnc(SCc2ccccc2)s1)N/N=C/c1c[nH]c2ccccc12 | -4.9% | 2.8% | -4.3% | x | u | -14.7%
Cc1c(N=Cc2ccc(O)c(Br)c2)cccc1[N+](=O)[O-] | 10.3% | 22.4µM* | -1.3% | u | 3.6% | 4.2%
COc1ccc(/C=N/NC(=O)CN2CCSCC2)cc1C | -10.1% | 10µM* | 2.6% | -25.8% | -14.9% | -2.0%
O=C(O)c1cccnc1SC1CC(=O)N(c2ccc(OC(F)F)cc2)C1=O (stereo unspecified) | x | x | x | x | x | -2.3%
Cn1cc(C(=O)NCc2ccccc2)c(=O)c2cc(S(=O)(=O)N3CCOCC3)ccc21 | 8.4% | x | -8.6% | x | -6.5% | x
Cc1ccc(NC(=O)CN(C)C(=O)COc2cc(F)ccc2[N+](=O)[O-])cc1 | -4.3% | 4.8% | -11.0% | x | -15.7% | -2.7%
COc1cc(NS(=O)(=O)c2ccc(N/C=C(\C=O)c3nc4ccccc4o3)cc2)nc(OC)n1 | -15.8% | -14.9% | -5.0% | x | -9.4% | -4.5%
CC(C(=O)Nc1ccccc1-c1ccccc1)N1CCN(Cc2ccccc2)CC1 (stereo unspecified) | -4.6% | 14.1µM* | 4.1% | x | 9.3% | 3.2%
CCOC(=O)C1C2C=CC3(CN(Cc4ccccc4)C(=O)C13)O2 (stereo unspecified) | -5.8% | 0.4% | -3.1% | x | -6.6% | -22.1%
c1cc2cn[nH]c2cc1NC1CCCCCC1 | 28.2µM* | u | u | -24.2% | u | u
Cc1cccc(/N=C/c2nc(-c3ccccc3Br)oc2O)n1 | u | 3.55µM* | -9.5% | x | u | -2.1%
O=c1c2ccccc2sn1-c1cc(S(=O)(=O)N2CCOCC2)ccc1N1CCOCC1 | u | 0.0562µM* | u | 0.794µM* | -5.0% | 8.91µM*
S=C(Nc1ccccc1)Nc1ccc2cn[nH]c2c1 | 8.91µM* | x | -12.0% | x | u | u
Cc1ccc(C)c(Cn2c(CN(C)Cc3ccccc3)nc3c2c(=O)n(C)c(=O)n3C)c1 | -13.4% | u | 6.4% | -18.0% | -6.5% | -6.7%
CC(CCc1ccco1)NC(=O)Cn1ncc2c1-c1ccccc1OC2 (stereo unspecified) | -11.7% | 17.8µM* | -4.2% | -16.9% | -2.1% | -7.5%
Cc1ccc(C(=O)CCNc2ccccc2)o1 | -11.8% | 15.8µM* | 6.7% | -3.8% | -6.9% | -1.5%
O=S(=O)(Nc1cccc(Cl)c1)c1ccc2[nH]c3c(c2c1)CCCCCC3 | -9.6% | x | u | x | 8.91µM*[quencher] | x
N#C/C(=C\c1ccc(F)c(F)c1)C(=O)NC1CCCCC1 | -8.8% | 11.0% | 6.0% | 0.0% | 1.0% | 8.0%
CCOC(=O)/C(C#N)=C/c1ccc(OCC(=O)Nc2ccc(OC)cc2)c(OC)c1 | u | 5.01µM* | -8.2% | -31.1% | -2.9% | -13.0%
Fc1ccc(C2CCCN2Cc2nc(-c3cnccn3)no2)cc1 (stereo unspecified) | -8.5% | 28.2µM* | 4.7% | x | -8.9% | -3.7%
COc1cccc(C(=O)Nc2ccc(C)cc2)c1 | 5.8% | -7.6% | 3.2% | -15.8% | 11.9% | u
COc1ccc(-c2n[nH]c(=S)n2N)c(OC)c1 | 4.8% | 25.1µM* | 4.4% | x | 9.4% | u
COCC1CCN(Cc2cn(-c3ccccc3F)nc2-c2cc(C)sc2C)CC1 | -3.5% | 1.6% | 8.8% | x | 1.0% | -6.3%
SMILES | Tau fibril ThT | ALDH1A1 block | Tau fibril FP | HPGD block | Tau fluor cs | KDM4E inh
Cc1ccc(/C=N/n2c(-c3cccs3)n[nH]c2=S)cc1 | -16.3% | u | 4.3% | 4.47µM* | -15.1% | -23.7%
COc1ccc(C(=O)C2CCCN(Cc3ccc(C#CCCO)cc3)C2)cc1F (stereo unspecified) | 2.1% | u | 5.7% | x | -3.9% | -21.5%
N#CC1=C(N)SC(N)=C(C#N)C1c1ccc([N+](=O)[O-])cc1 | 20µM* | 10µM* | -11.5% | u | u | -10.8%
Cc1ccc(NC(=O)CSC2=C(C#N)C(c3ccc4c(c3)OCO4)C3=C(CCCC3=O)N2)c(C)c1 (stereo unspecified) | -15.0% | 14.1µM* | -4.6% | u | u | u
O=c1/c(=C/c2ccc(O)cc2)sc2nc3cc(Br)cnc3n12 | u | 20µM* | -15.3% | x | -9.4% | -3.2%
CCOC(=O)C1=C(CSc2nc(C)cc(C)c2C#N)OC(N)=C(C#N)C1c1cccs1 (stereo unspecified) | -15.6% | 14.1µM* | 4.3% | -18.8% | -8.2% | u
CCCC(c1nnnn1Cc1ccco1)N1CCC(C(N)=O)CC1 (stereo unspecified) | -13.1% | 3.55µM* | u | 2.8% | -1.4% | -7.6%
CCOc1cc(C)c(Cl)cc1S(=O)(=O)N1CCCC1 | -4.4% | 7.6% | -2.8% | 0.5% | 2.7% | 4.0%
Cc1ccccc1CSCC(Nc1ccc(C(=O)O)cc1[N+](=O)[O-])C(=O)O (stereo unspecified) | -8.1% | 15.8µM* | 1.6% | -9.2% | -2.7% | 1.2%
Cc1ccc(C(=O)NCc2ccc(Cl)c(Cl)c2)o1 | -3.5% | 1.6% | 2.2% | 12.6µM* | 1.9% | 3.0%
Cc1c(Cl)cccc1N=Cc1ccc([N+](=O)[O-])s1 | u | u | -6.1% | -6.6% | -26.7% | 22.4µM*
CNC(=O)COC(=O)c1cc(SC)ccc1Cl | 1.2% | 4.7% | 7.9% | x | 2.8% | u
CCCCC1=CC2=CC(=O)C(C)(OC(=O)CC)C(=O)C2=CN1CCc1ccc(Br)cc1 (stereo unspecified) | u | -1.1%[13.5 µM] | 5.3%[11.6 µM] | -3.4% | -5.0%[11.6 µM] | u
COc1ccc(Nc2nc(N)c3cc(OC)c(OC)cc3n2)cc1 | u | x | u | x | 11.2µM*[quencher] | x
CC(=O)Nc1ccc(Oc2cncc(Cl)c2)nc1 | 1.1% | x | 1.6% | x | 4.1% | -7.1%
CCn1c(/C(C#N)=N/O)nc2ccccc21 | 5.7% | 20µM* | 7.1% | 35.5µM* | 4.3% | 0.2%
CCCCCn1c(CN(C)Cc2ccccc2)nc2c1c(=O)n(C)c(=O)n2C | -8.6% | 10µM* | 12.0% | -7.7% | -1.9% | -1.4%
Cc1cccc(CNc2ccc(C(CC(N)=O)NC(=O)c3cccc(Br)c3)cc2[N+](=O)[O-])c1 (stereo unspecified) | -17.1% | x | -11.1% | x | -4.8% | -10.5%

Assay outcomes (PubChem)
